Results from PubChem BioAssay AID623911 (Vanderbilt High Throughput Screening Facility, 2012).
Out of some 2,100 compounds screened, about 770 (37%) were called active. Some of the results follow. Values without a mark were called inactive.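 Rule for the calls: active = by-eye trace score of 1 for enhancers or -1 for inhibitors, so actives lie on both sides (some results past the limit were not filed as active); inactive = score 0, or 3 fluorescent, or 4 baseline rise.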

Target: G protein-activated inward rectifier potassium channel 2 (Homo sapiens) + G protein-activated inward rectifier potassium channel 1 (Homo sapiens) (UniProt P48051+P48549)
Sequence (P48051 whole entry, looked up): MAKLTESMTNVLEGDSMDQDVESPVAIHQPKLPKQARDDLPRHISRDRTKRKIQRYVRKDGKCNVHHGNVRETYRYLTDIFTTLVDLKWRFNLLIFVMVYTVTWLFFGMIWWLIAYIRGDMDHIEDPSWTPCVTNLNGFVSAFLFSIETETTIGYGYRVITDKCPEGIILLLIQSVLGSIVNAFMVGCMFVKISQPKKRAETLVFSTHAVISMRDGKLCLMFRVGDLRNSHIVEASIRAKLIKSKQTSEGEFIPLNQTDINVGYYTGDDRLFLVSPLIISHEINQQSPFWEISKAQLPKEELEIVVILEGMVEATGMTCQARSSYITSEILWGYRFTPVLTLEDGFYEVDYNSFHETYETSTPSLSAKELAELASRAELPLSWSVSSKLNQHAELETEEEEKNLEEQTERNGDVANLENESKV
Sequence (P48549 whole entry, looked up): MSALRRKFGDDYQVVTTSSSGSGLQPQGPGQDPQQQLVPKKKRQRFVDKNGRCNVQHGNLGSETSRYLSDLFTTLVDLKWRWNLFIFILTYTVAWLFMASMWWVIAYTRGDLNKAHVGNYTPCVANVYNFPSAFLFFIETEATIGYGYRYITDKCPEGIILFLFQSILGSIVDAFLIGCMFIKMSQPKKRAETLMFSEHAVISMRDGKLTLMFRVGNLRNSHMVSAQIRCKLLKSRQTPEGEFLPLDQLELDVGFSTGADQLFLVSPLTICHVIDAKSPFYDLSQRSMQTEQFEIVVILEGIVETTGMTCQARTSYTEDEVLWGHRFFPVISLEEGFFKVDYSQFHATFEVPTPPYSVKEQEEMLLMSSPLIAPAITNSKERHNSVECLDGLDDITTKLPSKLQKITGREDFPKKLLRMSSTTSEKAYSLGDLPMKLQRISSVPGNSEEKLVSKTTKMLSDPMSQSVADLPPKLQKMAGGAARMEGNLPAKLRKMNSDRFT
Test: GIRK1/2 thallium flux modulators, retest, confirmation, cell-based, HEK293 rmGlu8/hGIRK1/2, FluoZin-2 (AID 623911)
Conditions: HEK293 rmGlu8/hGIRK1/2, thallium flux FluoZin-2; actives lie on both sides; glutamate co-added at its EC20 level

Structure (SMILES)	manual score
Cc1sc2nc(CN3CCCC3)nc(N3CCN(S(=O)(=O)c4cccs4)CC3)c2c1C	-1 (active)
Cc1ccc(/C=N/Nc2nc(Cl)c(Cl)cc2Cl)s1	0
COCC(=O)/C=C1\Sc2ccccc2N1C	0
CCOC(=O)N1CCN(c2c(F)cc3[nH]c(=S)[nH]c3c2Br)CC1	-1 (active)
Cc1ccccc1Nc1nc2nonc2nc1N1CCOCC1	0
CCc1nc(SCC(=O)N2CC(=O)Nc3ccccc32)c2c(C)c(C)sc2n1	1 (active)
Cc1ccc(-c2[nH]n3c(=O)c4c(nc3c2C)CCCC4)cc1	0
Cc1ccc(-n2[nH]c(C)c(C=Nc3cc(C)ccn3)c2=O)cc1	0
CC1CCN(c2ccc(NC(=S)NC(=O)c3ccco3)cc2)CC1	0
CCc1nnc(NS(=O)(=O)c2ccc(NC(=S)NC(=O)c3ccccc3)cc2)s1	0
Cc1c(C(=O)N2CCc3ccccc32)oc2c1C(=O)CC(C)(C)C2	0
COc1ccc(OC)c(C(=O)c2coc3ccc(O)c(CN4CCOCC4)c23)c1	-1 (active)
COc1ccc(OCc2nc(N)nc(Nc3ccccc3)n2)cc1	0
CCN(C(=O)COc1cc(=O)n(CC)c2ccccc12)c1cc(Cl)ccc1OC	-0.5
Cc1cccc(NC(=S)N/C(=N/S(=O)(=O)c2ccccc2)c2ccccc2)c1	1 (active)
CCOC(=O)c1nn(-c2ccc(F)cc2)c(C)c1C(C)=O	0
Cc1ccc(/C=C/C(=O)c2ccccc(=O)c2O)cc1C	1 (active)
CCOC(=O)Cc1csc(NC(=S)NC(=O)c2ccc(C)cc2)n1	1 (active)
CCOc1cc(N2CCOCC2)c(OCC)cc1NC(=O)COC(=O)CCc1c[nH]c2ccccc12	0
Cc1ccc(OC(=S)Nc2ccccc2)c(C)c1	0
Cc1ccc(-c2nnc(SCC(=O)Nc3cccc(C(=O)N4CCOCC4)c3)n2C)cc1	-0.5
CCN(CC)C(=O)CN(c1ccc2c(c1)OCO2)S(C)(=O)=O	0

Structure (SMILES)	manual score
COC(=O)Nc1nnc(Cc2ccc(Cl)cc2)s1	0
O=C(NC(=S)Nc1ccccc1N1CCCC1)c1ccc(-c2cccc([N+](=O)[O-])c2)o1	0
O=C(NC(=Nc1ccccc1)N1CCOCC1)Nc1ccccc1	1 (active)
CCCCCCn1c(=O)[nH]c2nc3cc(N)ccc3nc2c1=O	3
Cc1onc(-c2ccccc2)c1C(=O)NNC(=S)NC(=O)c1ccc(Br)cc1	1 (active)
COCC(C)OC(=O)c1c(N)n(CC(C)C)c2nc3ccccc3nc12 (configuration not stated)	0
O=C(N/N=C/c1c(Cl)cccc1Cl)c1cccc(F)c1	0
CCC(C)(C)n1nnnc1C(c1ccccn1)N1CCCCC1 (configuration not stated)	0
Cc1ccc(-n2nnnc2-c2nc3ccccc3s2)cc1	0
O=C(/C=C/c1ccccc1)NC(NC(=S)Nc1cccc(O)c1)C(Cl)(Cl)Cl (configuration not stated)	3
Cc1ccccc1CNC(=O)Nc1cccs1	1 (active)
CCSc1nnc(NC(=O)C(Cc2ccccc2)n2cccc2)s1 (configuration not stated)	0
CNc1nc(Cl)nc(NC(C)(C)C)n1	0
CCN(CC)CC(O)COCCC12CC3CC(CC(C3)C1)C2 (configuration not stated)	-1 (active)
CC(C)Oc1cccc(C(=O)NC(=S)Nc2ccccc2)c1	0
COc1ccc(NC(=O)Nc2ccccc2C(=O)N2CCCC2)cc1	1 (active)
O=C1NC(=O)/C(=C\c2ccccc2Oc2ccc(F)c(F)c2)S1	0
CCCCn1c(SCC(=O)Nc2ccc(OC)cc2)nc2ccc(N3CCOCC3)cc2c1=O	0
CCn1c(=NC(=O)CSC(C)=O)sc2ccccc21	0
CSc1cccc(NC(=O)CN(c2ccccc2)S(=O)(=O)N(C)C)c1	1 (active)
Cc1cc(NC(=O)c2c(F)cccc2Cl)n(-c2nc3ccccc3[nH]2)n1	0
Cc1ccc(S(=O)(=O)c2c(C)cc(C)nc2Cl)c(C)c1	0

Structure (SMILES)	manual score
CC1(C)Cc2cccc(OCC(=O)Nc3ccccc3N3CCOCC3)c2O1	-0.5
O=C(Cn1c(=O)[nH]c2ccsc2c1=O)NC1CCCCCC1	0
COC(=O)c1ccc(NC(=S)NC(=O)c2c(Cl)cnn2C)cc1	1 (active)
C=CCN1C(=O)/C(=C2/Sc3ccccc3N2C)SC1=Nc1c(C)n[nH]c1C	0
O=C(Nc1ccc(SC(F)F)cc1)C12CCC(CC1)C2	1 (active)
N=c1c2c(-c3ccccc3)c(-c3ccccc3)n(Cc3ccccc3)c2ncn1CCCO	-1 (active)
CSc1nc(N2CCOCC2)c2c(c1C#N)CC(C)(C)OC2	-0.5
CNC(=S)N/N=C(\C)c1ccc(C)c(C)c1	0
C=C(C)C1CC=C(C)/C(=N/NC(=O)COc2cccc(C)c2)C1 (configuration not stated)	1 (active)
CN1CC=C2C(C#N)=C(N)C(C#N)(C#N)[C@H](c3cccc(Cl)c3)C2C1 (some centres not stated)	3
CCc1ccc2nc(NC(=O)c3cc(C)on3)sc2c1	1 (active)
O=C(Nc1nnc(-c2ccccc2F)s1)C1CCCO1 (configuration not stated)	0
Cc1cc(Cl)ccc1OCC(=O)Nc1ccccc1N1CCOCC1	-1 (active)
O=C(NC(=S)N(Cc1ccccc1)Cc1ccccc1)c1ccccc1F	1 (active)
O=C(NC(=S)Nc1ccccc1Cl)c1csnn1	1 (active)
Oc1[nH]c2ccccc2c1N=NC(=S)NCC1CCCO1 (configuration not stated)	0.5
COC(=O)NC(=S)Nc1ccc(Oc2ccc(Cl)cc2Cl)c(Cl)c1	0
CCNC(=S)N/N=C1\CCCCc2ccccc21	4
CCOC(=O)C1CCCN(c2nc(C)nc3c2oc2ccccc23)C1 (configuration not stated)	-1 (active)
CC12CCC(C(=O)N(CSC(=S)N/N=C\c3ccccc3Cl)C1=O)C2(C)C (configuration not stated)	0.5
COc1ccc(S(=O)(=O)NCCC(=O)NC2CCCCCCC2)cc1	0
COc1cc(OC)c(-c2c3cc(O)c(=O)cc-3oc3cc(O)c(O)cc23)cc1OC	3

Structure (SMILES)	manual score
C=CCN(CC=C)C(=S)NC(=O)c1ccc(C)c(Br)c1	1 (active)
CCCCOc1ccc(C(=O)OC2CC(C)N(C)CC2C)cc1 (configuration not stated)	-1 (active)
CCN(C(=O)CSc1nc2ccccc2n1CCc1ccccc1)C1CCS(=O)(=O)C1 (configuration not stated)	0
Clc1ccc(CSc2ncn(-c3ccccc3)n2)cc1	0
Cc1ccc2nsnc2c1NC(=S)NC(=O)c1ccco1	1 (active)
CCN1CCCC1CNC(=O)C1CCN(Cc2nc(-c3cccc(Br)c3)oc2C)CC1 (configuration not stated)	-1 (active)
CCCCn1c(-c2csc3c2CCC(C)C3)n[nH]c1=S (configuration not stated)	0
COC(=O)c1ccc2c(=O)n(CC3CCCO3)c(=S)[nH]c2c1 (configuration not stated)	0
COc1cccc2sc(Nc3nc(-c4ccccn4)cs3)nc12	1 (active)
O=C1NC(=S)S/C1=C\c1ccc(SCc2ccccc2)o1	0.5
O=C(NC(=S)NCCc1ccccc1)c1ccco1	1 (active)
CC(/C=N/NC(=O)c1c(Br)cnn1C)=C\c1ccccc1	0.5
Cc1cccc(OCc2nnc(SCC(=O)N3CCc4ccccc43)n2C)c1	0
O=C(CSc1nc(O)cc(=O)n1-c1ccccc1)N1CCCCC1	0
O=C(c1csc2c1CCCC2)N1CCN(c2ccc(F)cc2)CC1	-1 (active)
O=C(NC(=S)Nc1cc([N+](=O)[O-])ccc1Cl)c1ccccc1	0
CCC1(C)Cc2c(sc3[nH]c(=S)n(Cc4ccccc4)c(=O)c23)CO1 (configuration not stated)	1 (active)
CCCCNC(=S)N/N=C1\C(=O)c2cccc3cccc1c23	0
Cc1ccc(N2C(=S)N=C(Nc3ccccc3C)C23CCOC(C)(C)C3)cc1 (configuration not stated)	1 (active)
Cc1cc(C)cc(NC(=O)Cn2cc3c(n2)CCCCC3)c1	1 (active)
CCCCOc1ccc(C(=O)NNC(=S)NC(=O)CC)cc1	1 (active)
CCn1c(-c2cc3c(C(F)(F)F)nn(C)c3s2)n[nH]c1=S	0

Structure (SMILES)	manual score
CC(C)Cc1nnc(NC(=O)CSc2nc(=O)cc(N)n2-c2ccccc2)s1	0
Fc1ccccc1NC(=S)NN(Cc1ccccc1)c1ccccc1	-1 (active)
COC(=O)c1sccc1NC(=O)CSc1ccccc1NS(=O)(=O)c1ccc(Cl)cc1	0
O=C(CSc1ccc2ccccc2c1Br)Nc1cccc(S(=O)(=O)NC2=NCCCCC2)c1	0
O=C(CC(=O)c1cc(Cl)ccc1O)c1ccccc1	0
O=C(NC(=S)Nc1ccc(N2CCOCC2)cc1)c1cccc(Cl)c1	0.5
Cc1cccc(OCC(O)CN2C(C)(C)CC(O)CC2(C)C)c1 (configuration not stated)	0
Fc1ccccc1NC(=S)N/N=C/c1ccccc1Br	0
Cc1ccccc1NC(=S)NC(=O)CCc1ccccc1	0
O=C(Nc1nnc(-c2cccs2)o1)c1cccc(F)c1	1 (active)
O=c1c2cc(F)ccc2[nH]c(=S)n1CCCN1CCOCC1	0
Cc1cccc(C)c1NC(=S)NC(=O)CCc1ccccc1	0
CCCCn1c(=O)[nH]c2nc3cc(N)ccc3nc2c1=O	3
CCOc1ccc(-c2nnc(NC(=O)c3ccc(OCC(C)C)c(OC)c3)o2)cc1	1 (active)
CN1CCN(C(=O)Nc2cccc3ccccc23)CC1	0
CCCn1c(=N)n(CCOc2ccc(OC)cc2)c2ccccc21	-1 (active)
CCC(=O)N1c2ccc(C)cc2C2=NNC(=S)NC21O (configuration not stated)	0
CN(C)CCNc1nc2c(c(=O)[nH]c(=O)n2C)n1CCCc1ccccc1	0
CN=C1S/C(=C\c2cc(C)n(-c3ccccc3F)c2C)C(=O)N1C	0
